From PubChem BioAssay (NCI)
About 79,000 compounds went through this panel and 15% of them were active in at least one assay; those are over-represented in the sample as a whole. No stated cut-off is given here; in the data, active means growth inhibition above about 70%; inactive means the rest.

How the values were obtained:
[1] = NCI Yeast Anticancer Drug Screen. Data for the rad50 strain (AID 155);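 further: 0% = growth of vehicle-only cultures of the same strain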; details: S. cerevisiae rad50 strain growth inhibition; at 50.0 µM; hits give high values
In short: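 Cells are treated with compound, grown, and their growth is then scored against vehicle-only cultures of the same repair-deficient yeast strain.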

[2] = NCI Yeast Anticancer Drug Screen. Data for the mec2-1 strain (AID 157); details: S. cerevisiae mec2-1 strain, at 50.0 µM, hits give high values
In short: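 Test agents were screened against the mec2-1 yeast strain, with defined DNA repair or cell cycle alteration. Growth was scored as inhibition against vehicle-only controls.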

[3] = NCI Yeast Anticancer Drug Screen. Data for the sgs1 mgt1 strain (AID 161);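 further: 0% = growth of cultures given vehicle only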; details: S. cerevisiae sgs1 mgt1 strain, at 50.0 µM, hits give high values
In short: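 Genetically altered yeast, compound exposure, growth inhibition relative to vehicle.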

[4] = NCI Yeast Anticancer Drug Screen. Data for the cln2 rad14 strain (AID 165);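 further: 0% = growth equal to vehicle treated cultures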; details: S. cerevisiae cln2 rad14 strain, at 50.0 µM, hits give high values
In short: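 Growth of compound-exposed yeast (cln2 rad14 genotype) measured and expressed as inhibition relative to vehicle.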

[5] = NCI Yeast Anticancer Drug Screen. Data for the bub3 strain (AID 167); details: S. cerevisiae bub3 mutant strain, at 50.0 µM, hits give high values
In short: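 Part of a panel of yeast mutants defective in DNA damage repair or cell cycle regulation. Each strain is grown with compound, and inhibition is calculated relative to solvent-treated cultures.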

[6] = NCI Yeast Anticancer Drug Screen. Data for the mlh1 rad18 strain (AID 175); details: S. cerevisiae mlh1 rad18 strain growth inhibition; at 50.0 µM; hits give high values
In short: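 In this whole-cell yeast screen, a strain with altered DNA damage repair is challenged with compound, and its growth is measured against matched vehicle-treated controls.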

Measured: growth inhibition

CCOC(=O)Cn1c(=O)n(C)c(=O)c2c1ncn2Cc1ccccc1
inactive: [1] 0.7% | [2] -31.2% | [3] -14.3% | [4] -4.25% | [5] 9.5% | [6] -14.4%

CCC(O)(Cc1ccc(OC)cc1)c1ccc(OC)cc1 (stereo not given)
inactive: [1] -33.1% | [2] -24.4% | [3] 14.8% | [4] 1.4% | [5] 11.7% | [6] -11.8%

COc1cc2c[n+](C)c(-c3ccc(Cl)c(Cl)c3)c(OC)c2cc1OC
inactive: [1] 56.1% | [2] 8.15% | [3] 41.5% | [4] 31.4% | [5] 14.9% | [6] 41.5%

COc1cc(C2OC[C@@H]3C(=O)OC[C@H]23)cc(O)c1OC (stereo not given in full)
inactive: [1] 3.35% | [2] -1.6% | [3] -33.1% | [4] -13.3% | [5] -38.8% | [6] -23.7%

c1ccc2cc3c(cc2c1)OP1(=NP2(=NP4(=N1)Oc1cc5ccccc5cc1O4)Oc1cc4ccccc4cc1O2)O3
inactive: [1] 67.7% | [2] 28.1% | [3] 33.6% | [4] 18.8% | [5] 15.7% | [6] 12.6%

CC(=O)NC1(C#N)c2ccccc2-c2ccccc21
inactive: [1] 18.6% | [2] 4.2% | [3] 18.9% | [4] 9.3% | [5] 5.25% | [6] 4.55%

COc1ccc(/C=N/NC(=O)c2ccc(N)cc2)cc1
inactive: [1] -1.65% | [2] 3% | [3] 14.4% | [4] -15.9% | [5] 22.4% | [6] 8.75%

O=c1c(Cl)c(N2CCCCC2)cnn1-c1ccccc1
inactive: [1] 20.8% | [2] 14.2% | [3] 16.6% | [4] 7.6% | [5] 14.1% | [6] 19.4%

O=C(Nc1nc(C23CC4CC(CC(C4)C2)C3)cs1)c1cc2cc(Br)cc(Br)c2oc1=O
inactive: [1] -8.75% | [2] -13.8% | [3] 23.3% | [4] 19.9% | [5] -12.8% | [6] -8.4%

NNC(=O)N/N=C1\C(=O)N(c2ccc(Cl)c(Cl)c2)C(=O)C(=O)C1c1nc2ccccc2s1 (stereo not given)
inactive: [1] 41.4% | [2] 5.95% | [3] 26.9% | [4] 13.3% | [5] 0% | [6] 26.4%

NNC(=O)C(=O)N/N=C1/CCCC1C(=O)CCC(=O)Nc1ccc(Cl)cc1 (stereo not given)
inactive: [1] -4% | [2] -14.2% | [3] 0% | [4] -0.2% | [5] 0.3% | [6] -6.9%

CSc1n[nH]c(=O)c2nc[nH]c12
inactive: [1] -9.3% | [2] -9.2% | [3] 0.55% | [4] -34.5% | [5] 7.75% | [6] -5.2%

CN1C(=O)CCC1(O)C1C=CC=CC1 (stereo not given)
inactive: [1] 16.8% | [2] 7.55% | [3] 1.75% | [4] 16.9% | [5] -4.9% | [6] -2.85%

Nc1nc(N)c2nc(C(=O)O)c(C(=O)O)nc2n1
inactive: [1] -20.6% | [2] -8.2% | [3] -11.5% | [4] -15.8% | [5] -19% | [6] -4.2%

Cc1cccc(C(C)C)c1NC(=O)C(=O)CC(=O)c1c(C)n([O-])c2ccccc2[n+]1=O
inactive: [1] -7.2% | [2] 9.45% | [3] -10% | [4] 12.2% | [5] -13.1% | [6] -16.2%

Cc1ccccc1N1CC2CC3C=CC2(C1)O3 (stereo not given)
inactive: [1] 8.5% | [2] 15.9% | [3] 16.8% | [4] -10.1% | [5] 1.35% | [6] 1.7%

COc1c(NC(=O)c2ccccc2Cl)cccc1[N+](=O)[O-]
inactive: [1] -1% | [2] 1.3% | [3] 13.8% | [4] -6.75% | [5] 16.9% | [6] 20.2%

CC/C(Cl)=N\OC(=O)Nc1ccc(C#N)cc1
inactive: [1] -44.8% | [2] 4.9% | [3] -19.4% | [4] 13.8% | [5] 46.3% | [6] -10.4%

COc1ccc(C2SC(N)=Nc3c2c(C)nn3C(=O)c2ccc(Cl)cc2)cc1 (stereo not given)
inactive: [1] 3.7% | [2] -14.8% | [3] 22.6% | [4] -18.1% | [5] -11.3% | [6] 7.8%

O=C(OC1CC2CCC23CCC13)c1ccccc1 (stereo not given)
inactive: [1] -1.35% | [2] 6.1% | [3] 10.2% | [4] -7.6% | [5] -37.5% | [6] -18.9%
